# Records with an inconclusive call do not appear. A number with no mark means an inactive call. The call rests on the fitted dose curve; in most records, active means well fitted cell-killing curve with a large enough effect; inconclusive means small, poorly fitted or top-dose-only effect, or effect the other way; inactive means no such curve, though single readings can be large or run the other way.
# Experiment: qHTS assay to identify small molecule inhibitors of chordoma cells - UCH-1 (AID 1259355); further: nearly all actives have a fitted effect of over 55% in size
# Details: UCH-1 chordoma viability, CellTiter-Glo, 48 h, combination, with auranofin plus four topoisomerase inhibitors; series mostly up to 46.1 µM; activity, negative = inhibition: at the top concentration
# Method in brief: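 800 cells/well, overnight attach; compounds pinned at 15 concs, then auranofin/camptothecin/doxorubicin/rubitecan/topotecan combo added; 48hr 37 C, 5% CO2; CellTiter-Glo, 30min RT, luminescence.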
# On the % scale 0 is the no-effect control and ±100 the full control effect.
row,SMILES,"activity, negative = inhibition"
1,O=P(O)(O)OP(=O)(O)O,-10.3%
2,CNC(=O)[C@H](Cc1c[nH]c2ccccc12)NC(=O)[C@@H](CC(=O)NO)CC(C)C,-11.4%
3,COC1[C@@H](O[C@@H]2O[C@H](C)[C@@H](O[C@H]3C[C@@](C)(O)[C@H](OC(=O)CC(C)C)[C@H](C)O3)[C@H](N(C)C)[C@H]2O)[C@@H](CC=O)C[C@@H](C)[C@@H](O)/C=C/C=C/C[C@@H](C)OC(=O)C[C@H]1OC(C)=O (stereo partly drawn),-37.3% [at 20.6 µM]
4,CC1CCCC(C)N1NC(=O)c1ccc(Cl)c(S(N)(=O)=O)c1 (stereo not drawn),-9.84% [at 20.6 µM]
5,CC[C@H](CC[C@@H](C)[C@H]1CC[C@H]2[C@@H]3CC=C4C[C@@H](O)CC[C@]4(C)[C@H]3CC[C@]12C)C(C)C,-5.86%
6,FC(F)(F)C(F)(F)C(F)(F)C(F)(F)C(F)(F)C(F)(F)F,-21.7%
7,O=C(O)[C@@H]1C[C@H](CP(=O)(O)O)CCN1,0.187%
8,O=C1c2ccccc2C(=O)C1c1ccc(Cl)cc1,-7.64%
9,C=C1[C@H](CO)[C@@H](O)C[C@@H]1n1cnc2c(=O)[nH]c(N)nc21,-1.4%
10,Cc1ncc(C[n+]2csc(CCOP(=O)(O)OP(=O)(O)O)c2C)c(N)n1,0.917%
11,C=CC[N@@+]12CC[C@@]34c5ccccc5N5/C=C6/[C@H]7C[C@H]8[C@@]9(CC[N@@+]8(CC=C)C/C7=C/CO)c7ccccc7N(/C=C(/[C@@H](C[C@@H]31)/C(=C\CO)C2)[C@H]54)[C@@H]69,15.5% [at 20.6 µM]
12,NC(=O)[C@@H]1C[C@]2(NC(=O)NC2=O)c2cc(F)ccc2O1,-5.57%
13,CCC(O)c1ccccc1 (stereo not drawn),-14%
14,O=C(O)CCC/C=C\C[C@@H]1[C@@H](/C=C/[C@@H](O)COc2cccc(Cl)c2)[C@H](O)C[C@@H]1O,-8.15%
15,CC(CNC(=O)c1cccnc1)NC(=O)c1cccnc1 (stereo not drawn),0.179%
16,CCOC(=S)SSC(=S)OCC,-9.67%
17,CCCc1nc(C(C)(C)O)c(C(=O)OCc2oc(=O)oc2C)n1Cc1ccc(-c2ccccc2-c2nn[nH]n2)cc1,-13.1%
18,Cc1ccc(C(C)(C)c2ccc(C)cc2)cc1,-16.1%
19,[O]=[Bi][O][Bi]=[O],-15.1%

row,SMILES,"activity, negative = inhibition"
1,CC(=O)[C@@]1(O)CC[C@H]2[C@@H]3C=C(Cl)C4=CC(=O)[C@@H]5C[C@@H]5[C@]4(C)[C@H]3CC[C@@]21C,-5.27%
2,Nc1ncnc2c1ncn2CCOCP(=O)(O)O,-10.3%
3,CC1CCC(NC(=O)N(CCCl)N=O)CC1 (stereo not drawn),7.45%
4,CS(=O)(=O)c1ccc([C@@H](O)[C@@H](COC(=O)CN)NC(=O)C(Cl)Cl)cc1,-7.7%
5,CN1CCN(C(c2ccccc2)c2ccc(Cl)cc2)CC1 (stereo not drawn),-41.4% [at 20.6 µM]
6,CO[C@H]1C=CO[C@@]2(C)Oc3c(C)c(O)c4c(O)c(cc(O)c4c3C2=O)NC(=O)/C(C)=C\C=C/[C@H](C)[C@H](O)[C@@H](C)[C@@H](O)[C@@H](C)[C@H](OC(C)=O)[C@@H]1C,-11.7%
7,COc1cc2c(cc1OC)[C@@H](Cc1cc(OC)c(OC)c(OC)c1)[N+](C)(CCCOC(=O)CC/C=C/CCC(=O)OCCC[N+]1(C)CCc3cc(OC)c(OC)cc3[C@H]1Cc1cc(OC)c(OC)c(OC)c1)CC2 (stereo partly drawn),1.95%
8,CCCCC(O)c1ccccc1 (stereo not drawn),1.77%
9,Cc1nc(NS(=O)(=O)c2ccc(N)cc2)nc(C)c1Br,-5.5%
10,Cc1cc(C)c(NC(=O)C[C@H](CC(=O)O)c2cccc3ccccc23)c(C(=O)N2CCC3(CCCC3)CC2)c1,-1.62% [at 1.88 µM]
11,O=C(O)CCC/C=C\C[C@@H]1[C@@H](/C=C/[C@@H](O)COc2cccc(C(F)(F)F)c2)[C@H](O)C[C@@H]1O,-16.3%
12,CC[C@@H]1/C=C(\C)C[C@H](C)C[C@H](OC)[C@H]2O[C@@](O)(C(=O)C(=O)N3CCCC[C@H]3C(=O)O[C@H](/C(C)=C/[C@@H]3CC[C@@H](Cl)[C@H](OC)C3)[C@H](C)[C@@H](O)CC1=O)[C@H](C)C[C@@H]2OC,-5.63%
13,CCCCC[C@H](O)/C=C/[C@H]1[C@H](O)CC(=O)[C@@H]1CCCCCCC(=O)O,-15.2% [at 20.6 µM]
14,C[C@@H](O)[C@H]1C(=O)N2C(C(=O)[O-])=C(SC3Cn4cnc[n+]4C3)[C@H](C)[C@H]12 (stereo partly drawn),-14%
15,NC[C@H]1O[C@H](O[C@H]2[C@H](O)[C@@H](O[C@H]3O[C@H](CO)[C@@H](O)[C@H](N)[C@H]3O)[C@H](N)C[C@@H]2N)[C@H](O)[C@@H](O)[C@@H]1O,-10.8% [at 20.6 µM]
16,O=c1[nH]c(=O)n([C@H]2C[C@H](O)[C@@H](CO)O2)cc1/C=C/Br,-8.7%
17,CCN(CC)C(=O)[C@]1(c2ccccc2)C[C@@H]1CN,4.93%
18,O=C(O)/C=C/C(=O)Nc1ccc(S(=O)(=O)Nc2nccs2)cc1,-3.03%
19,C=CC[C@@H]1/C=C(\C)C[C@H](C)C[C@H](OC)[C@H]2O[C@@](O)(C(=O)C(=O)N3CCCC[C@H]3C(=O)O[C@H](/C(C)=C/[C@@H]3CC[C@@H](O)[C@H](OC)C3)[C@H](C)[C@@H](O)CC1=O)[C@H](C)C[C@@H]2OC,-20.1%

# From PubChem BioAssay (NCATS)
